# Test results reported in PubChem BioAssay.
# Activity calls are given as the source filed them.
# Assays:
# [1] = system: Human papillomavirus type 1a protein E7 (residues 44-93); assay: HPV1a E7 fragment binders on microarrays, primary screen, biochemical, small-molecule microarray, residues 44-93, 635 nm fluorescence (AID 1108); settings: small-molecule microarray binding, fluorescence 635 nm; higher = more signal;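 note: E7 fragment applied at 1 µg/mL in TBST for 1 h at 4 C; score combines spot fluorescence with its signal to noise ratio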
# [2] = modulators of HCV replicon luciferase signal, primary screen, HCV replication inhibitor project, Huh7 cells, luciferase reporter (AID 1109); settings: 48 h, higher = more signal;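 note: huh7 hepatoma cells harbouring a luciferase neomycin HCV replicon reporter; luciferase luminescence as measure of HCV replicon replication; test concentration not given here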
# [3] = target: Left-right determination factor 2 (Homo sapiens) (UniProt O00292); assay: LEFTY2 binders on small-molecule microarrays, primary screen, biochemical, small-molecule microarray, 635 nm fluorescence scan (AID 1110); settings: LEFTY2 binding, higher = more signal
# [4] = target: Calmodulin-1 (Homo sapiens) (UniProt P0DP23); assay: CALM1 binders on microarrays, EGTA buffer, profiling panel, biochemical, small-molecule microarray, Cy5-labelled CALM1 (AID 1111); settings: Cy5-CALM1 binding fluorescence, higher = more signal;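 note: labelled calmodulin applied in Tris saline Tween buffer holding calcium plus EGTA and DTT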
# [5] = target: Calmodulin-1 (Homo sapiens) (UniProt P0DP23); assay: calcium-bound CALM1 binders on microarrays, profiling panel, artefact control for SMM control-protein annotation, biochemical, small-molecule microarray, Cy5-labelled CALM1, plus calcium (AID 1112); settings: Cy5-CALM1 binding fluorescence, higher = more signal;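 note: score merges spot fluorescence with signal to noise from triplicate slides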
# [6] = small-molecule microarray binders of probe aWnt5a, primary screen, biochemical, biotinylated probe, 635/667 nm fluorescence (AID 1113); settings: higher = more signal;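 note: score merges 667 nm fluorescence intensity with signal-to-noise per printed feature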
# [7] = small-molecule microarray binders of probe aShh, primary screen, biochemical, biotinylated probe, 635/667 nm fluorescence (AID 1114); settings: higher = more signal;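 note: probe is biotin-labelled aShh protein from a stem cell growth factor screen; measures binding of labelled protein to compounds printed on the slide; score merges feature fluorescence at 667 nm with signal-to-noise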
# [8] = small-molecule microarray binders of probe aNog, primary screen, biochemical, biotinylated probe, 635/667 nm fluorescence (AID 1115); settings: higher = more signal;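 note: probe is biotinylated aNog protein used at 0.15 µg/mL for 1 h at 4 C; z-score combines 667 nm fluorescence of each spot with its signal to noise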
# [9] = target: Torsin-1A-interacting protein 1 (Homo sapiens) (UniProt Q5JTV8); assay: LAP1 binders from COS7 cell lysate, primary screen, small-molecule microarray, 635/667 nm fluorescence (AID 1116); settings: COS7-hLAP1 lysate binding, 635 nm fluorescence, higher = more signal
# [10] = target: Alpha-bungarotoxin (Bungarus multicinctus) (UniProt P60615); assay: alpha-bungarotoxin binders on microarray, profiling panel, artefact control for SMM control protein annotation, biochemical, small-molecule microarray, Alexa647 label, 635/667 nm fluorescence (AID 1117); settings: alpha-BTX-A647 binding fluorescence, higher = more signal
# [11] = target: Albumin (Bos taurus) (UniProt P02769); assay: bovine serum albumin binders on microarray, profiling panel, artefact control for SMM control protein annotation, biochemical, small-molecule microarray, Alexa647 label, 635/667 nm fluorescence (AID 1118); settings: BSA-A647 binding, fluorescence 635 nm, higher = more signal;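 note: score merges 667 nm emission intensity and signal-to-noise per printed compound spot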
# [12] = small-molecule microarray binders of probe aXIP, primary screen, biochemical, NeuroSMM set, 635/667 nm fluorescence (AID 1119); settings: higher = more signal, called active from +8 up or from −8 down;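 note: probe is the protein aXip251-270 applied at 1 µg/mL to compound-printed slides; binding of probe to printed compounds measured as 667 nm fluorescence plus signal to noise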
# [13] = small-molecule binders of probe aNOTCH3, primary screen, biochemical, small-molecule microarray, 635/667 nm fluorescence (AID 1120); settings: higher = more signal;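 note: probe is a biotin-tagged antibody raised against NOTCH3 rather than NOTCH3 protein; score merges spot fluorescence near 667 nm with spot signal to noise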
# [14] = small-molecule binders of probe aNOTCH2, primary screen, biochemical, small-molecule microarray, 635/667 nm fluorescence (AID 1121); settings: higher = more signal;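 note: score merges feature fluorescence read at 667 nm with its signal to noise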
# [15] = target: Carbonic anhydrase 2 (Homo sapiens) (UniProt P00918); assay: CAII small-molecule binders, profiling panel, biochemical, small-molecule microarray, Alexa647-labelled CAII (AID 1122); settings: CAII-A647 binding fluorescence, higher = more signal
# [16] = COS7 lysate on small-molecule microarray, probe aHis, 635 nm (AID 1123); settings: COS7 cell lysate, fluorescence, higher = more signal;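 note: z-score combines 667nm fluorescence intensity with signal-to-noise per printed compound spot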
# [17] = compound binding in COS7 lysate, probe aLAP1, primary screen, cell lysate, small-molecule microarray (AID 1124); settings: probe aLAP1, fluorescence, higher = more signal;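 note: lysate comes from COS7 cells expressing LAP1 and is applied at 0.3 µg/mL; score merges spot fluorescence near 667 nm with signal-to-noise over triplicate slides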
# [18] = system: Sam68 (KHDRBS1); assay: Sam68 small-molecule binders, primary screen, biochemical, small-molecule microarray, 635 nm fluorescence (AID 1125); settings: small-molecule microarray binding, higher = more signal;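 note: score merges 667 nm channel intensity with signal to noise over triplicate slides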
# [19] = system: Chordin-like protein 2 (CHRDL2); assay: CHRDL2 small-molecule binders, primary screen, biochemical, small-molecule microarray, 635 nm fluorescence (AID 1126); settings: small-molecule microarray binding, fluorescence 635 nm; higher = more signal;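 note: printed compound slides probed with Chrdl2 protein at 4 µg/mL for 1 h at 4 C; score merges 667 nm emission intensity with signal to noise over three replicate slides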
# [20] = target: Concanavalin-A (Canavalia ensiformis) (UniProt P02866); assay: ConA small-molecule binders, primary screen, artefact control for SMM control protein annotation, biochemical, small-molecule microarray, Alexa647 label, 635 nm (AID 1127); settings: ConA-A647 binding fluorescence, higher = more signal;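 note: z combines 667 nm emission intensity with signal-to-noise across three replicate slides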
# Concanavalin-A (Canavalia ensiformis), sequence (P02866 whole entry, looked up): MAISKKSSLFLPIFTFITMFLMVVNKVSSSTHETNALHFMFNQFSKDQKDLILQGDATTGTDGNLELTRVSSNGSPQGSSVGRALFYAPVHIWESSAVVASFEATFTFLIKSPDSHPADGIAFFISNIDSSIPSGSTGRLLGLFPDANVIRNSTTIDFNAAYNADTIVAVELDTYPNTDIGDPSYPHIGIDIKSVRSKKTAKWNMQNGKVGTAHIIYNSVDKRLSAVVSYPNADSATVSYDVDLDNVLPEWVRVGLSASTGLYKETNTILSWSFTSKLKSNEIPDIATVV
# Alpha-bungarotoxin (Bungarus multicinctus), sequence (P60615 whole entry, looked up): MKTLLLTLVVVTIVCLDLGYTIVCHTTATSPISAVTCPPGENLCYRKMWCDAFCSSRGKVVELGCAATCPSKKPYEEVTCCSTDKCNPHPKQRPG
# Torsin-1A-interacting protein 1 (Homo sapiens), sequence (Q5JTV8 whole entry, looked up): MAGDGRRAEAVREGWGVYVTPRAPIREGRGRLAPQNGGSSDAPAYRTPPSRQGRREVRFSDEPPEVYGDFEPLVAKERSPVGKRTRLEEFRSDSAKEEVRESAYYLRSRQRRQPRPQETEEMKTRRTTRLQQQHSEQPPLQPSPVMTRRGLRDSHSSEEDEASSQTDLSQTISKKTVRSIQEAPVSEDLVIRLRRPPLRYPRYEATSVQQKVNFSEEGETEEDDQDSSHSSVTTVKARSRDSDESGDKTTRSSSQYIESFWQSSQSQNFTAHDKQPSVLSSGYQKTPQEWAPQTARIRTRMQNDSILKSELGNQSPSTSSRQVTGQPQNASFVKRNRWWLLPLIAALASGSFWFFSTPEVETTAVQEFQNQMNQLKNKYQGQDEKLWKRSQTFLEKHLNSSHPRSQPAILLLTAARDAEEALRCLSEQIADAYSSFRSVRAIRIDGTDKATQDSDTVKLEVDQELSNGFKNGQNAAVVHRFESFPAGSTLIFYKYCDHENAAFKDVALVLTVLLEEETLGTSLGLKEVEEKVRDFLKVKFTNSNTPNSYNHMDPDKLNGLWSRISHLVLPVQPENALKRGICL
# Albumin (Bos taurus), sequence (P02769 whole entry, looked up): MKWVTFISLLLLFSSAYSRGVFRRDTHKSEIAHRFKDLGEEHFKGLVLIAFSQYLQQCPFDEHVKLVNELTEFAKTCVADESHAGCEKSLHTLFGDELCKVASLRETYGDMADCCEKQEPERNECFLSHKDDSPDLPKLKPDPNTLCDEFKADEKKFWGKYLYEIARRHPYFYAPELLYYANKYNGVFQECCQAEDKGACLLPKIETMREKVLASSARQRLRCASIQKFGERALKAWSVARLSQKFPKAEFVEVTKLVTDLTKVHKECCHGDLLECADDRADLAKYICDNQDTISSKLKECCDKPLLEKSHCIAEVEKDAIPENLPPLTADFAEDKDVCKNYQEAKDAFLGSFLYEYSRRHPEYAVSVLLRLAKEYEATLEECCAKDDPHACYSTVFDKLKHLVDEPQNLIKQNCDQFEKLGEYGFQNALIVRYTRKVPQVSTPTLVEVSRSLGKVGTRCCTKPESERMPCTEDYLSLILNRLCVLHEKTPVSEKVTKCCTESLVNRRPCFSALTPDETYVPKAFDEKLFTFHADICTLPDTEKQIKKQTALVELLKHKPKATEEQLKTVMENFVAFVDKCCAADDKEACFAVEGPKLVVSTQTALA
# Left-right determination factor 2 (Homo sapiens), sequence (O00292 whole entry, looked up): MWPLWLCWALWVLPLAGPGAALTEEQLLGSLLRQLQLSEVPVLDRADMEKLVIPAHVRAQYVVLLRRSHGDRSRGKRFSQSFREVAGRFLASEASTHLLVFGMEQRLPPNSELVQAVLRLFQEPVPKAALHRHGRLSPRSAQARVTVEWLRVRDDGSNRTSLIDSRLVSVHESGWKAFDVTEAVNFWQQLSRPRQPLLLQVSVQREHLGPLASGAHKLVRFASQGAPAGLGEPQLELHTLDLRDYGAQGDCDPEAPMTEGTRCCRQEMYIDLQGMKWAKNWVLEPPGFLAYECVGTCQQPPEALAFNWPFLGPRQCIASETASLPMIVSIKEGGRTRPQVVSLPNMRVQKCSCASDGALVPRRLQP
SMILES,composite z-score [1],z-score [2],composite z-score [3],composite z-score [4],composite z-score [5],composite z-score [6],composite z-score [7],composite z-score [8],composite z-score [9],composite z-score [10],composite z-score [11],composite Z-score [12],composite z-score [13],composite z-score [14],composite z-score [15],composite z-score [16],composite z-score [17],composite z-score [18],composite z-score [19],composite z-score [20]
O=C1C[C@@](C(=O)O)(c2ccc([N+](=O)[O-])cc2)[C@@H](c2ccc(CO)cc2I)N1C1CCCCC1,-0.549,-1.32,-0.27,1.6,0.734,0.0194,-0.299,-0.103,-0.126,1.28,0.909,0.477 (inactive),0.18,-0.0397,0.673,1.95,-0.405,0.765,-0.422,1.15
C[n+]1ccc2ccc(O)cc2c1,0.642,-0.337,0.92,-0.825,-1.61,-0.124,-0.0804,-0.323,1.62,0.273,-0.567,-0.269 (inactive),-0.0044,-0.102,0.596,0.403,0.854,0.14,1.27,0.369
CCCNC(=O)[C@@]1(C)c2ccccc2C(=O)N(Cc2ccc(OC(F)(F)F)cc2)[C@H]1c1ccc(CO)cc1,-0.481,-0.16,-0.808,0.149,-0.124,-0.0685,-0.222,0.597,1.28,0.0855,0.132,2.11 (inactive),-0.0397,-0.0035,0.267,-0.517,0.727,0.565,-0.602,0.949
COC(=O)[C@@]1(Cc2ccc(OC)cc2)[C@H]2c3cc(C(=O)N4CCCC4)n(C[C@H](O)CO)c3C[C@H]2CN1C(=O)c1ccccc1,0.464,-0.439,-0.416,1.14,0.91,-0.252,1.17,1.59,0.707,0.113,0.947,0.509 (inactive),0.0824,0.0817,0.869,1.62,0.226,-0.0743,-0.229,0.556
CN1C(=O)C2C=CC(C(O)C=Cc3ccc([N+](=O)[O-])cc3)N(N3CCCCC3)C2C1=O (stereo not given),0.974,0.789,0.443,2.44,0.925,0.613,0.926,1.66,0.856,2.07,0.933,0.693 (inactive),1.03,0.713,0.766,2.1,1.52,1.31,0.57,1.2
CC(=O)NCCCC[C@@H]1NC(=O)[C@@H]2C[C@H](C(=O)NCc3ccc(F)cc3)[C@H](c3ccc(O)cc3)N2C1=O,0.0999,-0.673,0.591,0.0633,-0.72,-0.103,0.785,-0.314,0.362,0.346,-1.25,0.15 (inactive),-0.0391,-0.153,0.715,1.79,0.453,1.02,0.526,1.15
